Source: PubChem
DRD3 agonist – agonists of human D3 dopamine receptor. P35462. D3R DiscoveRx beta-arrestin cells, luminescence, 90 min. max activation, %. 0.58% of 410,000 active; in the data active = max activation above about 30%; also: 0% is about no effect
Target sequence (P35462 whole entry, looked up): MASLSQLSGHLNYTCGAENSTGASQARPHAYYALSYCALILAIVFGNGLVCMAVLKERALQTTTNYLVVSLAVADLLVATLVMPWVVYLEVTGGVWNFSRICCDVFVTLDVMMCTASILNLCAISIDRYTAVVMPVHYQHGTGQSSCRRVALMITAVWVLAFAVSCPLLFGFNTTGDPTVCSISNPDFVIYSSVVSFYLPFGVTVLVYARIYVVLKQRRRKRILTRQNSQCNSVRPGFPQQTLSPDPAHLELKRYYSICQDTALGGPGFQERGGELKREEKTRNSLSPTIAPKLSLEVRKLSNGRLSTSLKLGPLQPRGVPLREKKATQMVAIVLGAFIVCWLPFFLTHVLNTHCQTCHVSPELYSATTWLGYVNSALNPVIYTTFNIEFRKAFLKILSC
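Cells at 1500/well, incubated overnight, then treated with pinned compounds (dopamine as control) for 90 min at 37 degrees C. DiscoveRx reagent added for 30 - 60 minutes at room temperature; luminescence read.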
ClpP mod – qHTS Assay for Activators of ClpP; ATP-dependent Clp protease proteolytic subunit (Bacillus subtilis (strain 168)), P80244; purified B. subtilis ClpP, FRET peptide cleavage, 20 min; Potency, µM (top dose mostly 57.5 µM), without a hit: top-dose activity change, negative = active; 1.9% of 340,000 active; AID 651965, 2013; active = well fitted falling curve with a large enough effect; inconclusive = small, poorly fitted or top-dose-only effect; inactive = no such curve, though single readings can be large or run the other way; also: potency is read from the fitted curve at half-maximal effect; the source files actives as falling curves though it sought activators and does not explain the sign; nearly all actives have a fitted effect of over 65% in size
Target sequence (P80244 whole entry, looked up): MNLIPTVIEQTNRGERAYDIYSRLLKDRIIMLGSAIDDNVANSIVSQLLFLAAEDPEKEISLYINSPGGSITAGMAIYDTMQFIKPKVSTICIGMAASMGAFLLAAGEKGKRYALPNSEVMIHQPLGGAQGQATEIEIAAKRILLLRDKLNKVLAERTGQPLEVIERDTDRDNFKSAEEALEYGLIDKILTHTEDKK
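Purified B. subtilis ClpP, 10 microg/mL final in Tris/HCl pH8 with KCl, BSA, glycerol and Tween-20, cleaved an Abz/nitrotyrosine-quenched decapeptide. Fluorescence (ex 320, em 430) was read at 0 and 20 min at room temperature. Delta was normalized to 5.8 microM ADEP and DMSO/no-enzyme controls.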
IL1B secr inh – blocks inflammasome-driven IL-1 beta release. THP-1 LPS/ATP IL-1B secretion, AlphaLISA, 16 h; active compounds read low. activity change, % at 57.5 µM. 4.7% of 360,000 active; in the data active = activity change below about -50%; inconclusive = mostly about -30% to -49%; also: % is scaled to controls: 0 for no effect and ±100 for the full control effect
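Secreted IL-1B measured by AlphaLISA bead assay after 16 h compound exposure of THP-1 cells; compounds (final up to 57.5 uM) added 1 h before LPS (250 ng/mL) and ATP (1.25 mM) stimulation; lower signal means less secretion.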
DRD3 antagonist – D3 dopamine receptor (human) antagonism; 2.5% of 360,000 active; D3R cells, DiscoveRx beta-arrestin luminescence, antagonist mode; active compounds read low; P35462; AID 652054; max response, negative = inhibition, %; in the data active = max response below about -50%; inconclusive = no clear call, values can overlap the other calls; also: % is scaled to controls: 0 for no effect and ±100 for the full control effect
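Cells plated overnight at 1500 cells/well, then exposed to library compounds with dopamine controls for 90 minutes at 37 degrees C. DiscoveRx reagent added for 30–60 minutes at room temperature; luminescence read, quantitative HTS format.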
TDP1 cell CPT – growth inhibition of DT40 Tdp1-/-;hTDP1 cells with camptothecin (screen for TDP1 inhibitors). chicken DT40 Tdp1-/-;hTDP1 cells + 20 nM CPT, ATP luminescence, 48 h. Potency, µM (highest dose often 46.2 µM), for inactives: at the top dose activity change, negative = growth inhibition, actives largely listed as inhibitors. 12% of 420,000 active. AID 686979; also: potency is read from the fitted curve at half-maximal effect; % is scaled to controls: 0 for no effect and ±100 for the full control effect; nearly all actives have a fitted effect of over 55% in size
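Chicken DT40 Tdp1-/- cells stably complemented with human TDP1 were seeded at 400 cells/well in medium containing 20 nM camptothecin, exposed to pin-transferred compounds, and grown at 37 °C for at least 48 hr. Viability was read as ATP luminescence.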
TDP1 cell noCPT – qHTS for Inhibitors of human tyrosyl-DNA phosphodiesterase 1 (TDP1): qHTS in cells in absence of CPT; DT40 Tdp1-/- hTDP1 cells, no CPT, ATP luminescence, 48 h; Potency, µM (doses to about 46.2 µM), without a hit: at the highest dose activity change, negative = growth inhibition, most hits filed as inhibitors; 15% of 420,000 active; also: potency is read from the fitted curve at half-maximal effect; % is scaled to controls: 0 for no effect and ±100 for the full control effect; nearly all actives have a fitted effect of over 55% in size
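Chicken DT40 Tdp1-/- cells complemented with human TDP1, screened without camptothecin (DMSO vehicle only), 400 cells/well. Compounds pin-transferred, cells incubated at 37 °C for at least 48 hr. Growth read as ATP-dependent luminescence (CellTiter-Glo, 30 min at RT).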
Starred values were filed as active, the others as inactive; u = inconclusive; x = no result shown. Hits are enriched below; roughly 21% of the tested compounds scored in any of these assays. Unless noted, calls follow the shape of the dose curve; as a rule, active = well fitted inhibition curve with a large enough effect; inconclusive = small, poorly fitted or top-dose-only effect; inactive = flat fitted curve, though single readings scatter.

SMILES	DRD3 agonist	ClpP mod	IL1B secr inh	DRD3 antagonist	TDP1 cell CPT	TDP1 cell noCPT
Cc1ccc(C)c(NC(NC(=O)c2cccnc2)C(Cl)(Cl)Cl)c1 (configuration not stated)	1.4	0.3%	11.7	-13.0	23.1µM*	25.9µM*
CCc1ccc([C@H]2C(C(=O)O)=C[C@@H](CC3CCCC3)N2S(=O)(=O)c2ccc(C)cc2)cc1	14.5	-2.3%	8.2	14.4	u	-12.6%
CCC(NC(=O)c1ccccc1NC(=O)c1ccco1)C(=O)NNC(=O)c1ccc(OC)cc1 (configuration not stated)	2.1	x	-120.0*	-8.6	-10.4%	-45.7%
COCCN(C(=O)CCC(=O)Nc1nccs1)C(C(=O)NC(C)(C)C)c1ccc(C)cc1 (configuration not stated)	38.2*	-0.3%	7.6	3.0	3.7%	-19.3%
CC(=O)Nc1ccc(NC(=O)CCCCCn2nnc3ccccc3c2=O)cc1	-2.5	x	40.1	2.9	7.8%	-22.6%
O=C(CCc1ccccc1)NNC(=O)Nc1ccc(Br)cc1	-11.2	0.9%	-8.4	18.6	-23.6%	-8.9%
CCCC(=O)NC(NC(=S)Nc1ccc(N=Nc2ccccc2)cc1)C(Cl)(Cl)Cl (configuration not stated)	-5.4	-1.2%	u	u	5.17µM*	5.17µM*
NC(=O)COC(=O)c1cc(S(=O)(=O)N2CCOCC2)ccc1N1CCCCC1	-0.5	-3.0%	11.2	-19.7	-9.4%	-24.9%
O=C1c2ccccc2C(=O)C1c1ccc2ccccc2n1	1.2	-0.4%	-2.6	29.5	6.31µM*	25.9µM*
COc1cc2cncc(Cc3ccc(Cl)cc3)c2cc1OC	3.3	-4.0%	-11.0	-10.4	14.6µM*	18.4µM*
C[C@@H](C(=O)N[C@H](C(=O)O)c1ccccc1)n1nnc2ccccc2c1=O	-2.7	1.8%	5.8	-5.4	-6.0%	3.0%
COc1cc(/C=C/c2cc(OC(C)=O)c3ccccc3n2)c(OC(C)=O)c([N+](=O)[O-])c1	-13.1	3.3%	5.7	-82.2*	u	u
CC1(C(=O)NCC2CC2)Cc2c(-c3cccc(C(N)=O)c3)ccnc2O1 (configuration not stated)	6.1	-5.1%	13.3	3.0	u	u
Cc1ccc(-c2c(C(=O)c3ccc(Br)cc3)[nH]c(N)c2C(=O)NCc2ccc(Cl)cc2)cc1	-1.0	0.0%	0.0	24.7	2.8%	-15.8%
Cc1ccc(Cl)cc1N1CCN(C(=O)C2CCN(c3nnc(-n4cccc4)s3)CC2)CC1	2.2	-4.3%	-18.7	-6.0	u	16.4µM*
COCCN1C(=O)c2[nH]nc(-c3ccccc3O)c2C1c1ccc(OCc2ccccc2)c(OC)c1 (configuration not stated)	6.9	-8.7%	x	x	u	8.2µM*
O=C(NCCCn1ccnc1)c1ccccc1NS(=O)(=O)c1ccc(F)c(F)c1	-31.2	-6.4%	-1.6	-26.7	15.8µM*	u
COCCCN1C(=O)C(CC(=O)NCc2cccc3ccccc23)CC(C(=O)N2CCCCCC2)=C1C (configuration not stated)	x	0.8%	x	x	-5.6%	11.7%
CCOC(=O)N1CCN(C(=O)COC(=O)CSc2ccc([N+](=O)[O-])cc2)CC1	1.7	-0.8%	6.5	-51.5*	-9.1%	-11.5%
COc1ccc(C(=O)Nc2ccc3ccccc3c2)cc1	0.5	-20.8%	-5.0	-2.4	3.6%	3.0%
CCN(c1ccccc1)S(=O)(=O)c1ccc(NC(=S)NC(=O)c2cccs2)cc1	-11.2	-1.7%	7.5	-74.3*	u	23.1µM*
CCCCN(C=O)c1c(CC)nc2ccc(C(=O)N3CCN(C(C)=O)CC3)cn12	9.8	-3.2%	4.9	17.9	-27.9%	-13.2%
Cc1ccc(N2C(=O)C3C4C=CC(CNC(=S)Nc5cccc(Cl)c5)(O4)C3C2=O)cc1 (configuration not stated)	2.1	0.2%	3.5	4.2	u	14.6µM*
CN1CCN(C(c2cccc(Cl)c2)c2ccccc2Cl)CC1 (configuration not stated)	-21.7	-3.1%	x	-80.8*	u	u
COc1cc(/C=C/C(=O)NCc2cccnc2)cc(OC)c1OC	3.1	25.1µM*	29.0	-27.7	4.8%	1.6%
SMILES	DRD3 agonist	ClpP mod	IL1B secr inh	DRD3 antagonist	TDP1 cell CPT	TDP1 cell noCPT
O=C1NC[C@H](CCCCN2CCN(CC3CCCCC3)C(=O)C2=O)N(Cc2ccccc2)C1=O	1.4	-0.3%	0.0	-10.0	-0.7%	-21.2%
O=c1[nH]c2ccccc2c(O)c1-c1ccccc1[N+](=O)[O-]	3.3	x	0.3	-2.7	u	-13.1%
CCNc1ncc2nc(C)c(=O)n(CCC#N)c2n1	x	x	x	x	-22.2%	-5.2%
COc1ccc(NS(=O)(=O)c2cn(C)c(=O)n(C)c2=O)cc1	1.1	-0.4%	1.6	-8.1	-4.7%	18.3%
CC(=O)Nc1ccc(C2=CC(=O)C[C@H](c3ccc(Cl)cc3)C2)cc1	-2.7	u	u	22.9	18.4µM*	16.4µM*
COc1cc(Cl)c(NC(=O)CN(C)S(=O)(=O)c2ccc3c(c2)CCCC(=O)N3)c(OC)c1	5.5	1.2%	x	x	x	x
CC(C)C[C@H]1CN([C@@H](Cc2ccc(O)cc2)CN2CCC[C@@H]2CN2C(=S)NC[C@@H]2Cc2ccccc2)C(=S)N1CC1CCCCCC1	-9.3	1.0%	-16.7	8.9	u	20.6µM*
Cc1ccc(Nc2ncnc3c2nnn3Cc2ccccc2)cc1	30.1*	-0.6%	2.5	5.1	17.6%	-32.7%
COc1ccc2oc(C(=O)Nc3ccc(N4CCOCC4)cc3)c(C)c2c1	6.1	-19.6%	-56.9*	33.6	u	u
C=CCn1c(SCC(=O)NC(=O)NCCC)nnc1C1CCCCC1	11.2	3.16µM*	8.2	58.6	-23.7%	-15.3%
CCNC(=O)N(CC)C[C@H]1N[C@@](Cc2ccccc2)(C(=O)OC)[C@H]2C(=O)N(Cc3ccccc3)C(=O)[C@@H]12	0.4	1.5%	11.8	3.3	12.2%	-28.2%
O=C(NCCN1CCOCC1)c1ccccc1OCc1ccccc1	-14.8	0.5%	-10.2	7.3	-14.9%	-20.8%
CCOC(=O)c1cccc(NC(=O)CC2C(=O)N(c3ccc(C)cc3)C(=O)N2Cc2cccc(OC)c2)c1 (configuration not stated)	22.6	-2.9%	x	x	18.4µM*	u
O=C(Nc1ccc(-c2csc(Nc3ccc(Cl)cc3)n2)cc1)c1cc([N+](=O)[O-])cc(C(F)(F)F)c1	5.0	-0.6%	26.8	4.3	-27.0%	u
Cc1cc2n(n1)C(c1sccc1C)Nc1c(C)cccc1-2 (configuration not stated)	7.6	28.2µM*	-11.1	u	u	u
CCOC(=O)C1=C(C)N(C)C(=O)NC1c1cccc2ccccc12 (configuration not stated)	-5.9	x	50.7	0.3	u	25.9µM*
